Reference: ChEMBL document CHEMBL4513216, “Probing the Open Global Health Chemical Diversity Library for Multistage-Active Starting Points for Next-Generation Antimalarials” (ACS Infect Dis, 2020)
Screen size: about 69,000 compounds; about 8,600 (12%) showed an effect of 50% or more. For the sample, strong results were picked, then their nearest neighbours and some compounds at random.

Each molecule was assayed on Plasmodium berghei (assay: Screen against P. berghei liver stage (PbLuc), transformed with Luciferase, at 10uM). Conditions: tested at 10 uM.
Type: functional, HepG2
`COc1ccc(C[C@H]2CN(C(=O)c3ncccn3)CC[C@@H]2OC)cc1` showed an INHIBITION of 27.2%. Molecule `O=C(NCC1CCCO1)c1nc2c(s1)CCCN2c1ncccn1` (stereo unspecified) has an INHIBITION of -4.32%. Molecule `Cc1nc(C)n(Cc2cccc(NC(=O)NC(C)(CO)C3CC3)c2)n1` (stereo unspecified) has an INHIBITION of 47.4%. With `Cc1cccc(CN2CCC3(CC2)NC(=O)CC3c2ccccc2)n1` (stereo unspecified) the INHIBITION was 37.1%. For `CC(C)CC(CC(C)C)NC(=O)c1ccn(C)c(=O)c1`, the INHIBITION was 1.51%. Molecule `Cc1cccc(C(=O)N2CCC[C@]3(C[C@@H](OCC4CC4)CO3)C2)n1` has an INHIBITION of 52%. With `O=C(Cc1ccc2c(c1)OCCO2)NCc1ccc(-n2cncn2)nc1` the INHIBITION was 19.2%. With `OC(COc1ccccc1)CN1CCc2c(ncn2C2CC2)C1` (stereo unspecified) the INHIBITION was 5.97%. With `CC(CCc1ccccc1)N1CCC(C(=O)NCc2ccccc2)CC1` (stereo unspecified) the INHIBITION was 46.7%. In the case of `CS(=O)(=O)NCCNC(=O)C1(c2ccc(F)cc2)CC1`, the INHIBITION was 27.6%. For `CS(=O)(=O)CCn1ccc(NC(=O)Cc2cccc(Cl)c2)n1`, the INHIBITION was 16.5%. `OC(CN(Cc1ccccc1)Cc1ccccn1)c1cccs1` (stereo unspecified) gave an INHIBITION of 55.9%. In the case of `Cc1nnc(-c2cccc(N3CCC(NC(C)CC(C)C)CC3)c2)s1` (stereo unspecified), the INHIBITION was 62.4%. For `Cc1ccccc1C(=O)NC[C@@H]1CCN(C(=O)CN2CCCC2)C[C@H]1O`, the INHIBITION was 44.3%. Work on `Cc1c(C)n(CC(O)CN2CCN(CCO)CC2)c2c(Cl)cccc12` (stereo unspecified) yielded an INHIBITION of 28.6%. For `CC(C)OCc1ccccc1CNC(=O)C(C)(C)C`, the INHIBITION was 68.6%. For `CCc1nc(CN2CCOC(Cn3cncn3)C2)no1` (stereo unspecified), the INHIBITION was -7.31%. In the case of `CN1CCO[C@@H]2CN(S(=O)(=O)c3ccccc3)CC[C@@H]2C1`, the INHIBITION was 4.02%. Molecule `CCc1nc(CN2CCN(C(=O)c3csnn3)CC2)cs1` has an INHIBITION of 10.2%. Work on `CCNC(=O)c1ccnc(NCC2COc3cc(OC)ccc3C2)c1` (stereo unspecified) yielded an INHIBITION of 51.6%. `CN(Cc1nnc(C2CC2)n1C)C1CCN(Cc2nccn2C)C1` (stereo unspecified) gave an INHIBITION of 21.6%. `Fc1cc(CCNc2ccc3nccn3n2)c2c(c1)COCO2` was tested, and the INHIBITION was 48.2%. With `CCc1nc(CN(C)C2CCN(CC(=O)N3CCOCC3)C2)no1` (stereo unspecified) the INHIBITION was 22.3%. `Cc1nc(-c2cnn(C)c2)nc2c1CN(C(=O)c1ccc[nH]1)CC2` showed an INHIBITION of 57.1%. For `CS(=O)(=O)N1CCCC(Cc2cnc(Br)cn2)CC1` (stereo unspecified), the INHIBITION was 37.8%. `CCn1ccnc1CN1CCOC(Cn2cccn2)C1` (stereo unspecified) showed an INHIBITION of 37.9%. `Cn1ccc(C(=O)NC2CCC23CCN(CC2CCOCC2)CC3)c1` (stereo unspecified) showed an INHIBITION of 12%. Molecule `O=C(Cc1csc(-c2ccccc2Cl)n1)NCc1cccc(C(=O)O)c1` has an INHIBITION of 17.1%. `CC(=O)NCc1ccc(C(=O)N2CCCC2c2cnn(C)c2)o1` (stereo unspecified) was tested, and the INHIBITION was -1.88%. `CCc1csc(C2CCCN(C(=O)c3cnn(CC)c3)C2)n1` (stereo unspecified) was tested, and the INHIBITION was -19.7%. In the case of `COc1ccccc1OC1CCN(C(=O)c2cccc(O)c2C)CC1`, the INHIBITION was 19.3%. `Cc1ncsc1CCN(C)C1CCN(c2ncnc3[nH]cnc23)CC1` gave an INHIBITION of 50.8%. `O=C(CNc1ccccc1S(=O)(=O)C(F)F)NCc1ccco1` was tested, and the INHIBITION was 33.2%. Molecule `CCc1nc(CN(C)CC(=O)N(C)C2CC2)cs1` has an INHIBITION of 42.6%. For `CCn1cc2c(n1)CN(Cc1sccc1C)CC2COCC1CC1` (stereo unspecified), the INHIBITION was 52%. For `COc1ccc(-c2ccc(C(=O)N3CCOCC3CC(N)=O)o2)cc1` (stereo unspecified), the INHIBITION was -71.5%. `CCc1nc(CN2CCN(CC(O)c3ccccc3)CC2)no1` (stereo unspecified) was tested, and the INHIBITION was 42%. `Cc1nc2c(c(NCc3ccc(-c4ccccn4)s3)n1)CCNCC2` showed an INHIBITION of 32.2%. For `COc1ccc(CNCC2CNc3cc(C)nn3C2)cn1` (stereo unspecified), the INHIBITION was -6.185%. Molecule `Cc1cnc(NCC(C)(C)N2CCCCC2)nc1` has an INHIBITION of 23.3%. In the case of `O=C(Cc1ccc2c(c1)CCCC2)NCCNc1cnccn1`, the INHIBITION was 31.9%. `O=S(=O)(c1cn[nH]c1)N1CCC(O)(CN2CCC(F)(F)CC2)C1` (stereo unspecified) gave an INHIBITION of -5.452%. `Cc1cc(CNCC2(O)CCOCC2)ccc1F` was tested, and the INHIBITION was 76.8%. `CN1CCc2nnc(C3CCCN3S(=O)(=O)c3ccc(F)cc3)n2CC1` (stereo unspecified) showed an INHIBITION of -9.08%. Molecule `Cc1nc[nH]c1CN1CCN(C2CCOCC2)CC(C(N)=O)C1` (stereo unspecified) has an INHIBITION of 7.52%. With `CNC(=O)NC(C)c1nc(-c2ccc(Br)cc2)no1` (stereo unspecified) the INHIBITION was 47.8%. Molecule `Cc1ccc2c(c1)CCC2NCc1c(C)nn(C)c1N1CCOCC1` (stereo unspecified) has an INHIBITION of 33.8%. Work on `COCc1ncc(CN2CCC(Oc3ccc(OC)cc3)CC2)cn1` yielded an INHIBITION of 56%. Molecule `O=C(c1cc2c(s1)CCC2)N1CCCC1c1noc(C2CC2)n1` (stereo unspecified) has an INHIBITION of -56.7%. Molecule `O=C(NCCc1ccc(Cl)s1)NCc1nnc2n1CCCC2` has an INHIBITION of 21%. `CC(C)CC(C)NCc1cccnc1N1CCN(c2ccccn2)CC1` (stereo unspecified) was tested, and the INHIBITION was 9.56%. `O=C(c1ccccn1)N1CCCC2(CCN(c3ccsc3)C2=O)C1` (stereo unspecified) gave an INHIBITION of 35.6%. `COc1ccc(-c2n[nH]cc2CN(C)Cc2nnc(C)o2)c(F)c1` showed an INHIBITION of 23.8%. For `Cc1cc(C)c2ncc(C#N)c(N3CCS(=O)(=O)CC3)c2c1`, the INHIBITION was 36.3%. For `O=C(CN1C=Nc2ccccc2S1(=O)=O)NCc1ccccc1`, the INHIBITION was 7.27%. `CC(C)C(=O)Nc1cccc(CNC(=O)CSCc2ccccn2)c1` gave an INHIBITION of 24.2%. Work on `COCCCN1CC2(CCCN(CCn3cc(Cl)cn3)C2)CCC1=O` (stereo unspecified) yielded an INHIBITION of 17.4%. In the case of `CCCNCc1cc2c(C)cc(C)cc2n2c(=O)n(C)nc12`, the INHIBITION was 33%. `O=C(Cc1ccon1)Nc1cncc(Br)c1O` gave an INHIBITION of -9.23%. `Cc1ccc(CN2CCC3(CC(C(=O)NC4CCC4)=NO3)C2)o1` (stereo unspecified) gave an INHIBITION of 56.7%. `COCC1CCN(C(=O)c2cn(Cc3ccccc3C(F)(F)F)nn2)C1` (stereo unspecified) was tested, and the INHIBITION was -49.3%. Work on `CN(C)C1CCC2(CCN(Cc3cccnc3)CC2)c2ccccc21` (stereo unspecified) yielded an INHIBITION of 50.4%. `O=C(NCCn1ccnc1)N1CCN(Cc2cccnc2)CC1` was tested, and the INHIBITION was -33.7%. In the case of `Cc1cc(C(F)(F)F)n2nc(C3CCCN(S(C)(=O)=O)C3)cc2n1` (stereo unspecified), the INHIBITION was 26.475%. With `CCNCCc1nc2cc(F)ccc2[nH]1` the INHIBITION was 72.3%. In the case of `CN(Cc1ccc(Cl)s1)C(=O)Cn1nc(-c2ccc(F)cc2)oc1=O`, the INHIBITION was 66.1%. With `Cc1ccc(C(=O)N2CCc3nc4c(C)csc4c(=O)n3CC2)cn1` the INHIBITION was 57.5%. Work on `COc1ccc(C(=O)CCc2nc(C3CC3)no2)cc1` yielded an INHIBITION of -23.3%. In the case of `c1cncc(NCCNC2CCSCC2)c1`, the INHIBITION was -22.8%. `CC(=O)Nc1ccc(CNCC(O)c2ccc(Cl)cc2)cc1` (stereo unspecified) gave an INHIBITION of 45.7%. Molecule `Cc1cnc(CCNC(=O)NCCc2ccc(O)cc2)s1` has an INHIBITION of 42.8%. For `Cc1cc(C(=O)N2CCC3(CCN3Cc3ccc(F)cc3)C2)no1` (stereo unspecified), the INHIBITION was -6.05%. `Cc1nc(NCCSc2ccccn2)c2c(C)noc2n1` gave an INHIBITION of 13.5%. Molecule `O=C(CN1CCC(c2ccnn2CCO)CC1)NC1CCCC1` has an INHIBITION of -11.4%. In the case of `CCC1(CO)CCCN(C(=O)c2cc(COc3cccc(F)c3)[nH]n2)C1` (stereo unspecified), the INHIBITION was 20.9%. For `Cc1ccc(N2CCC3(CCCN(C(=O)c4cccnc4)C3)C2)nn1` (stereo unspecified), the INHIBITION was 53.5%. With `COc1c(C2CCCN2C(=O)c2cnc[nH]2)c(C)nn1C` (stereo unspecified) the INHIBITION was 29.2%. `CN(Cc1ccco1)C(=O)[C@H]1CSCN1C(=O)OC(C)(C)C` showed an INHIBITION of 29.6%. Work on `O=C(N1CCCC1)N1CCCC(c2nccn2Cc2ccncc2)C1` (stereo unspecified) yielded an INHIBITION of -14.6%. `COc1cc(-c2cccc3c2OC(CN)C3)ccc1O` (stereo unspecified) showed an INHIBITION of 50.8%. In the case of `CC(C)CNC(=O)N1C[C@@H]2C[C@H](C(=O)NCc3ccccc3)[C@H](C1)O2`, the INHIBITION was -7.2%. With `Cc1noc(C)c1CSC1CCCN(c2cnn(C)c2)C1=O` (stereo unspecified) the INHIBITION was -41.9%. For `COc1cc(C)c(NC(=O)CCn2cccc2)cc1OC`, the INHIBITION was -23.2%. Work on `Cc1cc(C)c(-n2cc(CCO)cn2)cc1C` yielded an INHIBITION of -50.3%. With `Cc1cc(NC2CCN(c3ccc(F)cc3)CC2)n2nc(C)cc2n1` the INHIBITION was 8.07%. `CSC1(CNC(=O)NC(C)Cc2cccc(F)c2)CCOCC1` (stereo unspecified) was tested, and the INHIBITION was -12.5%. `CC(C)n1cc(CN2CCCN(C(=O)C3CCOC3)CC2)cn1` (stereo unspecified) showed an INHIBITION of -29.1%. In the case of `COc1ccc(F)c(CN2CCC(c3cc(O)nc(C)n3)C2)c1` (stereo unspecified), the INHIBITION was 50.6%. With `O[C@@H]1CN(Cc2ccc(F)cc2)CC[C@H]1NCc1ccccn1` the INHIBITION was 28.55%. Work on `CN(Cc1ccncc1)C(=O)[C@H]1CSCN1C(=O)OC(C)(C)C` yielded an INHIBITION of -12.1%. `CCC(C)NC(=O)c1nnn(-c2ccc(Br)cc2)n1` (stereo unspecified) was tested, and the INHIBITION was -10.6%. For `NC(=O)NCC1CCCCN1C(=O)c1cccc(Cl)c1` (stereo unspecified), the INHIBITION was -17.4%. With `CC(SCC(=O)NC(N)=O)c1ccccc1F` (stereo unspecified) the INHIBITION was 24.7%. `CCN1CCCC(C)(C(=O)NCc2nccn2Cc2ccccc2)C1` (stereo unspecified) gave an INHIBITION of 47.2%. With `CCn1ccnc1CN(C)c1cc(C2CC2)ncn1` the INHIBITION was 52.6%. `CN(Cc1ccoc1)C(=O)Cn1ncc(N(C)C)cc1=O` was tested, and the INHIBITION was 50.5%. `CC(=O)N1C[C@@H](c2ccsc2)[C@@H]2CN(Cc3ccccc3Cl)CC[C@@H]21` was tested, and the INHIBITION was 73.8%. For `COc1ccc(-n2ccc(C(=O)N(CCN(C)C)C(C)C)n2)cc1`, the INHIBITION was 18.2%. `O=C(NCC1CC1)[C@H]1C[C@H]2CN(C(=O)NCc3ccccc3)C[C@@H]1O2` gave an INHIBITION of 13.6%. With `CCO[C@@H]1C[C@H]2CN(Cc3ccc(C)o3)CCN2C1` the INHIBITION was -37.9%. For `CCn1ncc2c1C(COC)CN(Cc1cccnc1)C2` (stereo unspecified), the INHIBITION was -67.6%. `c1ccc(CO[C@@H]2CN(Cc3nccs3)[C@@H]3COC[C@@H]32)nc1` showed an INHIBITION of 59.3%. `Cc1cccc(C(=O)N2C[C@@H]3CC[C@H](Oc4cccc(F)c4)[C@@H]3C2)n1` was tested, and the INHIBITION was 25.6%. `CC(CN1CC[C@@H]2CCCC[C@@H]2C1)n1cnc2ccccc21` (stereo partly specified) showed an INHIBITION of 3.58%. `CC(Cn1cccn1)NCc1nc(-c2ccco2)no1` (stereo unspecified) was tested, and the INHIBITION was 12.7%. Molecule `CC(C)CCNC(=O)c1ccc2c(=O)n(-c3ccccc3)cnc2c1` has an INHIBITION of 1.8%.
